Out of some 400,000 compounds screened, about 2,100 (0.53%) were called active. Not shown: some 14% with an inconclusive outcome. How the calls were made is not given here. Shown is part of a subset that was picked to be rich in actives.
biological target: Ataxin-2 (Homo sapiens) (UniProt Q99700); experiment: qHTS for Inhibitors of ATXN expression.; type: functional
Sequence (Q99700 whole entry): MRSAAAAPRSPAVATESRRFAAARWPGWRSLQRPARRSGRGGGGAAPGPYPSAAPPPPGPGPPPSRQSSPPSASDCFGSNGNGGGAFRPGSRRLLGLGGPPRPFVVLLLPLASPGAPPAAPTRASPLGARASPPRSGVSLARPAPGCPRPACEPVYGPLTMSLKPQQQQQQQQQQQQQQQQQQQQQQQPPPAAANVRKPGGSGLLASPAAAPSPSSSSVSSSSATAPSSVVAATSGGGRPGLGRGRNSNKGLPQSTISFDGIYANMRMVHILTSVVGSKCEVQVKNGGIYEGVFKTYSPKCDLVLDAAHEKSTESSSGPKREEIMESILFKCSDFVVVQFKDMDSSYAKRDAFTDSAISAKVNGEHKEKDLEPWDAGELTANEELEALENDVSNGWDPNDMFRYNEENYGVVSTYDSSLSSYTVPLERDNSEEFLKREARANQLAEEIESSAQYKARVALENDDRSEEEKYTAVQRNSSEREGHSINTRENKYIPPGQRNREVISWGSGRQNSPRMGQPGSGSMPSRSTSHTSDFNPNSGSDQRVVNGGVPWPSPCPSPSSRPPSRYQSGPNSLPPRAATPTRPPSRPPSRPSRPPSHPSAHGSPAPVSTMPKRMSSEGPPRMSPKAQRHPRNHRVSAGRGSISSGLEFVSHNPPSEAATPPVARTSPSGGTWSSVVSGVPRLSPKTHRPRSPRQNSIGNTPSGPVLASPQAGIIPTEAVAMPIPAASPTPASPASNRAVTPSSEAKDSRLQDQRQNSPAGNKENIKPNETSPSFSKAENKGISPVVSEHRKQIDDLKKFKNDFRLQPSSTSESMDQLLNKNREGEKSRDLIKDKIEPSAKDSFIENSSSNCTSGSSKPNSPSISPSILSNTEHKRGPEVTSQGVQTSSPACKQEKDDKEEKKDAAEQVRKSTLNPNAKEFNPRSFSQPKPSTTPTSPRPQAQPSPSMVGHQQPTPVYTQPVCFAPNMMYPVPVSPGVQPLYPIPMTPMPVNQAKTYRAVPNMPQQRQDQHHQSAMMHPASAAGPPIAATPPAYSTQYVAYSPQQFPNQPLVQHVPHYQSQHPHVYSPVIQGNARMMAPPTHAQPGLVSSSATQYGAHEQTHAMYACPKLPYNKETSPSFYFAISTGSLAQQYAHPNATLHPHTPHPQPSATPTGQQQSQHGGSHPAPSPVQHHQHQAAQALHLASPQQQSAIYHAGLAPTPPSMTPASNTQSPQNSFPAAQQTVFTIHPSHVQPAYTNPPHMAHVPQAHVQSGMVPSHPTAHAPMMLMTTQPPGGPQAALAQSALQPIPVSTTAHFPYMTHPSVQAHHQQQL

| Compound | Potency |
| --- | --- |
| Cc1ccc(/C=C2\Oc3c(ccc(O)c3CN3CCN(CCO)CC3)C2=O)cc1 | inactive |
| COc1ccc(C(=O)c2c(N)sc3c2CCN(C(=O)OC(C)(C)C)C3)cc1 | inactive |
| O=S(=O)(Nc1nc2n(n1)C(c1ccc(F)cc1)C=C(c1ccc(Cl)cc1)N2)c1ccccc1 (stereo not drawn) | inactive |
| O=c1cc(Cl)c(-c2ccccc2)nn1Cc1ccc(Cl)cc1 | inactive |
| CCOc1cc(-c2noc(-c3ccncc3)n2)cc(Br)c1OC | 44.7 µM (active) |
| O=C(Nc1ccc(-c2csc(Nc3cccc(C(F)(F)F)c3)n2)cc1)c1cccc(C(F)(F)F)c1 | 20 µM (active) |
| Cc1cc(-n2c(=O)c(C#N)cc3c(=O)n4cccc(C)c4nc32)no1 | inactive |
| CC1CCCc2sc3ncn(N)c(=N)c3c21 (stereo not drawn) | inactive |
| N#C/C(=C(/O)COC(=O)COc1cccc(Br)c1)c1nc2ccccc2[nH]1 | 22.4 µM (active) |
| CCn1ccc2c(OCC(=O)Nc3ccc(C)c(Cl)c3)cccc2c1=O | 39.8 µM (active) |
| COC(=O)[C@]12CCCCC=C1N(Cc1ccc(Cl)cc1Cl)C(=O)[C@H](CC(=O)N1CCN(C(=O)C3CC3)CC1)C2 | 35.5 µM (active) |
| Cc1cccc(NC(=O)C(C)Oc2ccc(C)nc2[N+](=O)[O-])c1 (stereo not drawn) | inactive |
| CC(Oc1cccc(Cl)c1)C(=O)Nc1nc(-c2ccccn2)cs1 (stereo not drawn) | 39.8 µM (active) |
| Cc1ccc(OC(=O)c2ccncc2)c(C)c1 | inactive |
| CCN(CC)Cc1c(O)c(Cl)cc2c(C)c(C)c(=O)oc12 | inactive |
| Cc1noc(C)c1S(=O)(=O)Nc1ccc(C(C)C)cc1 | inactive |
| COc1cc(C(=O)N/N=C/c2sc(N3CCOCC3)nc2-c2ccccc2)cc(OC)c1OC | inactive |
| O=C(c1ccccc1Cl)N1N=C(c2cccs2)CC1c1cccc(O)c1 (stereo not drawn) | inactive |
| CCCCC[C@@H](C)N1C[C@@H](COCc2ccccc2)Oc2cc(N3CC[C@@H](O)C3)ccc2S1(=O)=O | 25.1 µM (active) |
| O=C(CN1C(=O)NC2(CCCC2)C1=O)Nc1nc(-c2ccccc2)cs1 | inactive |
| Cc1ccc(-c2nc3sc(CCNC(=O)c4ccc(Br)o4)c(C)n3n2)cc1 | 35.5 µM (active) |
| COc1ccc(-c2c(C)c3ccc(O)c(CN4CCN(C)CC4)c3oc2=O)cc1OC | inactive |
| CCOC(=O)C1CCCN(Cc2ccc(OCc3ccccc3)c(OC)c2)C1 (stereo not drawn) | inactive |

| Compound | Potency |
| --- | --- |
| NC(=O)C1CCN(CC(=O)Nc2ccccc2Sc2ccc(Cl)cc2)CC1 | inactive |
| CN1/C(=C\C(=O)c2cccnc2)C(C)(C)c2ccccc21 | inactive |
| CCc1nc2ccccc2c(C(=O)OCC(=O)C(C)(C)C)c1C | inactive |
| CCc1ccc(NC(=O)N(Cc2cn(CC)c3ccccc23)C2CCCCC2)cc1 | 35.5 µM (active) |
| COc1ccccc1[C@@H]1C(c2ccccc2)=NN(c2ccccc2)[C@H]1C(=O)N1CCOC1=O | inactive |
| CCc1nc(N2CCN(C(=O)CCl)CC2)c2c3c(sc2n1)CC(C)CC3 (stereo not drawn) | 35.5 µM (active) |
| CCCc1nn(-c2ccc([N+](=O)[O-])cc2)c(O)c1/C=N/CCCn1ccnc1 | inactive |
| COc1ccccc1CNC(=O)CN1C(=O)c2cccc(N)c2C1=O | inactive |
| C[C@]12c3[nH]c4ccc(Cl)cc4c3CCN1C(=O)[C@@H](CC(=O)NCc1cccc(C(F)(F)F)c1)C[C@@H]2C(=O)N1CCOCC1 | 20 µM (active) |
| COc1ccccc1NS(=O)(=O)c1ccc(C)c(NC(=O)c2c(C)noc2C)c1 | inactive |
| COc1cc(CNC(C)(C)CO)cc(Br)c1OCc1ccccc1 | inactive |
| Cc1ccc2[nH]c(SCC(=O)Nc3ccc(C(N)=O)cc3)nc2c1 | inactive |
| COc1ccc(C2=CC(c3cccc(OC)c3)n3nnnc3N2)cc1 (stereo not drawn) | inactive |
| Nc1cccc2c1C(=O)N(C(=O)c1ccc(S(=O)(=O)N3CCCCCC3)cc1)C2=O | inactive |
| COCCCn1c(=N)c(C(=O)NC2CCCCC2)cc2c(=O)n3ccccc3nc21 | inactive |
| O=C(OCc1cn([C@H]2CN(CC3CCCCC3)[C@@H](c3ccc(Cl)cc3)C[C@@H]2O)nn1)c1ccccc1 | 35.5 µM (active) |
| c1ccc(CNc2ncnc3sc4c(c23)CCCC4)nc1 | inactive |
| CCN(CC)C(=O)CSc1nc2ccccc2c(=O)n1CCC(=O)N1CCN(c2ccccc2)CC1 | inactive |
| CCOCCCn1c(=N)c(C(N)=S)cc2c(=O)n3cccc(C)c3nc21 | inactive |
| O=S(=O)(CCc1ccncc1)Cc1ccc2c3c(cccc13)CC2 | inactive |
| Cc1ccc(OCC(=O)N(Cc2ccco2)C2CCS(=O)(=O)C2)cc1C (stereo not drawn) | inactive |
| Cn1c(=O)n(C)c2cc(NC(=O)CCl)ccc21 | 28.2 µM (active) |
| COc1c(CC=C(C)C)c(O)cc2oc(=O)c3c4ccc(O)cc4oc3c12 | inactive |

| Compound | Potency |
| --- | --- |
| COc1ccc(-c2[nH]ncc2CNC(C)c2cn(C)nc2C)c(F)c1 (stereo not drawn) | inactive |
| C=CCC[C@@H](Cc1ccc(F)cc1)C(=O)OC[C@@H](C)NC(=O)[C@H](CC=C)CC(=O)N(CCO)Cc1ccccc1 | 39.8 µM (active) |
| Cc1nc(C)c(C(=O)N2CCCC(C(=O)c3ccc4ccccc4c3)C2)s1 (stereo not drawn) | 28.2 µM (active) |
| Cn1cc(C(=O)N2CCN(c3cccc(C(F)(F)F)c3)CC2)c2c3ccccc3n(C)c2c1=O | 31.6 µM (active) |
| CCCCNc1c(-c2ccc(-c3ccc(C(C)=O)cc3)c(OC)c2)nc2cnccn12 | inactive |
| COCCn1c(SCC(=O)NC2CC2)nc2ccccc21 | inactive |
| CSc1nnc(N2C(=O)C(O)=C(C(=O)c3ccco3)C2c2ccc(F)cc2)s1 (stereo not drawn) | inactive |
| COc1ccc(C)cc1N(C(=O)c1ccccc1F)c1nc2ccccc2s1 | inactive |
| Cn1c(=O)[nH]c(=O)c2c1nc(Br)n2Cc1ccc(Cl)cc1 | inactive |
| O=C1c2[nH]nc(-c3ccc(F)cc3)c2C(c2ccccc2F)N1c1ccccc1 (stereo not drawn) | 22.4 µM (active) |
| O=S(=O)(Nc1cccc(-c2nc3cccnc3s2)c1)c1ccc2c(c1)CCCC2 | inactive |
| Cc1ccnc(N2C(=O)c3cccc4c([N+](=O)[O-])ccc(c34)C2=O)c1 | inactive |
| COCc1cc(C)nc(SCC(=O)Nc2nc(C)cs2)c1C#N | inactive |
| C=CCn1c(=N)c(C(=O)NCCCOC)cc2c(=O)n3cccc(C)c3nc21 | inactive |
| CCN1CCN(CC(=O)Nc2nc3ccc(C)cc3s2)CC1 | inactive |
| N#C/C(=C\c1c(Oc2ccccc2F)nc2ccccn2c1=O)C(=O)NC1CCS(=O)(=O)C1 (stereo not drawn) | inactive |
| CN(Cc1ccc(Cl)cc1)C(=O)CCl | 35.5 µM (active) |
| O=C(c1cccc(Cl)c1)N1CCC(N2CCC(C(=O)N3CCCC3)CC2)CC1 | 8.91 µM (active) |
| CCN(CC)CCN1C(=O)/C(=C\c2ccc(Cl)c([N+](=O)[O-])c2)S/C1=N\c1ccc(OC)cc1 | 28.2 µM (active) |
| O=C(N/N=C/c1ccc(O)cc1)Nc1cccc2nsnc12 | inactive |
| Cc1ccc2[nH]c(/C(C#N)=C\c3ccc([N+](=O)[O-])o3)nc2c1 | 8.91 µM (active) |
| CCCN(CCC)CCCNC(=O)c1cc2c(=O)n(CC)c3ccccc3c2s1 | inactive |

— ChEMBL document CHEMBL1201862, “PubChem BioAssay data set” (2004)
